The sample as a whole holds a higher share of hits than the screen did.
HIV RNase H inh-1 = inhibitors of HIV-1 reverse transcriptase RNase H; inhibition, % at 10 µM; hit rate 1.9% among 65,000; RT-RNase H RNA/DNA duplex cleavage, fluorescence; P04585; in the data active = inhibition above about 50%
HIV RNase H inh-2 = confirmation of HIV-1 reverse transcriptase RNase H inhibitors; shares compounds with HIV RNase H inh-1; AID 651; Recombinant RT RNase H, fluorescent RNA/DNA duplex cleavage; hit rate 39% among 1,000; inhibition, % at 10 µM; in the data active = inhibition above about 48%; inconclusive = no clear call, values can overlap the other calls
* hit, by the source's call; ? = inconclusive.

SMILES | HIV RNase H inh-1 | others
Cc1cccc(NC(=O)C2CCN(S(=O)(=O)c3cccc4cccnc34)CC2)n1 | -33.8
O=C(CN1CCN(C(c2ccccc2)c2ccccc2)CC1)NC(=O)NCc1ccco1 | 9.4
OCCn1nc2c3ccccc3nc-2n(-c2ccccc2)c1=S | 89.0* | HIV RNase H inh-2=14.3
CN(CCO)C(=O)CCC(=O)Nc1ccc(S(N)(=O)=O)cc1 | -8.0
O=C(COc1ccc(Cl)cc1)Nc1nnc(-c2ccc3c(c2)CCCC3)o1 | 87.5* | HIV RNase H inh-2=67.3*
COc1c(C)cccc1C(=O)Nc1cc(-c2nn3c(C)nnc3s2)ccc1C | -10.2
CCN1CCN(C(=O)c2ccc3c(c2)N(Cc2ccc(F)cc2)C(=O)c2ccccc2S3=O)CC1 (centres undefined) | -7.6
Cc1cccc(NC(=O)c2cc(NC(=O)c3ccco3)ccc2N2CCCCC2)c1 | 73.1* | HIV RNase H inh-2=?
COCCCNC(=O)c1ccccc1NS(=O)(=O)c1ccc(C)cc1 | -6.7
O=C1N=C(N2CCOCC2)S/C1=C1\C(=O)N(Cc2ccccc2)c2ccc(Br)cc21 | 11.9
Cc1cc(=O)[nH]c(SCC(=O)C23CC4CC(CC(C4)C2)C3)c1C#N | 61.4* | HIV RNase H inh-2=12.3
O=C1CN(Cc2ccccc2)C(=NCc2ccco2)S1 | -19.0
CCCCCCS(=O)Cc1ccccc1 (centres undefined) | -2.4
CCC(=O)N1CCN(CCN=Cc2c(O)n(C3CCCCC3)c(=O)n(C3CCCCC3)c2=O)CC1 | -4.5
CN(c1ccccc1)C(c1ccc(F)cc1)c1nnnn1C1CCCC1 (centres undefined) | 2.8
CCn1c(=O)cc(OCC(=O)Nc2ccc(Cl)cn2)c2ccccc21 | 20.4
C=CCN(CC=C)Cc1c[nH]c2ccccc12 | -0.7
COC(=O)c1ccc(-c2sc3nc(N4CCOCC4)c4c(c3c2N)CCCC4)o1 | 18.8
COc1ccc2cc3cc(C(=O)Nc4ccc5c(c4)OCO5)oc3nc2c1 | 62.5* | HIV RNase H inh-2=2.3
COc1ccc(NCc2cc3cc(OC)ccc3[nH]c2=O)cc1 | 55.9* | HIV RNase H inh-2=1.0
CN(Cc1ccccc1)C(=O)CSc1nnc(-c2ccco2)n1-c1ccccc1 | -14.2
Cc1ccc(-c2csc(NC(=O)c3cccc(N4C(=O)CCC4=O)c3)n2)o1 | 57.5* | HIV RNase H inh-2=24.2
CN(C)/C=N/c1cnc(C(=O)c2ccc(Cl)cc2)n1C | -14.6
CCOc1cc(C2c3c(oc4cc(C)c(Cl)cc4c3=O)C(=O)N2Cc2ccco2)ccc1O (centres undefined) | 61.5* | HIV RNase H inh-2=57.9*
Cc1ccc2c(CC(=O)NC3=NCCS3)coc2c1 | -80.3
SMILES | HIV RNase H inh-1 | others
CC(=O)Nc1nnc(-c2ccc3c(c2)CCCC3)o1 | -63.0
CC1(C)CC(=O)C2=C(C1)OC(N)=C(C#N)C2CCc1ccccc1 (centres undefined) | -3.1
COc1ccccc1N(C)S(=O)(=O)c1ccc(C(=O)OCC(=O)NCc2ccco2)cc1 | -7.0
COc1ccc(S(=O)(=O)N(CC(=O)NC2CC2)c2ccc(C)cc2)cc1OC | -1.6
N#CC1=C(N)SC(N)=C(C#N)C1CCc1ccccc1 | 71.9* | HIV RNase H inh-2=1.9
Cc1ccc(CS(=O)(=O)CCC(=O)N2CCOCC2)cc1 | -14.9
Clc1ccccc1-c1nnc2sc(-c3cccs3)nn12 | 1.2
Oc1c(Cl)cc(Cl)c2c1NCCC2 | 79.8* | HIV RNase H inh-2=36.7
CCOc1ccc2nc(NC(=O)c3ccc(S(=O)(=O)N4CCOCC4)cc3)sc2c1 | -3.4
c1ccc(CCc2nn3c(Cc4ccccc4)nnc3s2)cc1 | 89.8* | HIV RNase H inh-2=20.1
COC(=O)c1ccc(Cn2nnc3c(sc4nc(N5CCOCC5)c5c(c43)CCCC5)c2=O)o1 | 1.0
CCOC(=O)c1sc2nc(SCC#N)n(CCCN3CCCC3=O)c(=O)c2c1C | -18.7
CCCc1c(O)nc(SCCN(CC)CC)n(C(=O)c2ccccc2)c1=O | 0.6
Cc1ccc(C2C(C#N)=C(N)Oc3nc(-c4ccccc4)[nH]c32)o1 (centres undefined) | -7.5
COC(=O)c1cc(Cl)c(NS(=O)(=O)c2ccccc2)cc1OC | -10.4
COc1ccc(CCN2C(=O)C3C4C=CC(C4)C3C2=O)cc1OC (centres undefined) | -8.2
COCCn1c(CNc2ccc(F)cc2)nnc1SCC(=O)Nc1ccc(OC)cc1OC | -3.4
COc1ccc(-c2ccc(SCC(=O)N3CCCC3)nn2)cc1OC | 89.6* | HIV RNase H inh-2=5.9
O=S(=O)(c1ccccc1)n1ccc2ccccc21 | -112.3
O=C(NC1CCCc2ccccc21)C1CCN(c2c(N3CCCC3)c(=O)c2=O)CC1 (centres undefined) | -3.0
CCOC(=O)CN1C(=O)C(O)(C2CCc3ccccc3C2=O)c2ccccc21 (centres undefined) | -4.6
CCCCC(=O)Nc1ccc(NC(=O)C2CC2)nc1 | 3.1
Cc1ccc(-c2n[nH]c(=S)n2C)cc1 | -8.9
COCCCn1c(-c2ccsc2)nc2c1c(=O)[nH]c(=O)n2Cc1ccccc1 | -2.4
O=C(COc1ccc(-c2nnco2)cc1)NC1CCCc2ccccc21 (centres undefined) | -15.9
SMILES | HIV RNase H inh-1 | others
CNC(=O)NC(=O)CSc1nc2cc(C(=O)OC)ccc2c(=O)n1-c1ccccc1 | 9.4
CC(C)CNc1oc(-c2ccc(F)cc2)nc1C#N | -23.2
CCn1c(O)c(/C=N/n2cnnc2)sc1=S | 61.0* | HIV RNase H inh-2=0.1
N#CC1=C(N)OC(c2ccccc2)=C(C#N)C1c1ccc2c(c1)OCO2 (centres undefined) | -12.7
COC1(OC)N=C(N)C2(C#N)C(c3cccc(Oc4ccccc4)c3)C12C#N (centres undefined) | -12.4
Cc1nn(Cc2ccc(Cl)cc2)c(C)c1NC(=O)c1cc(-c2ccco2)on1 | -43.5
CC[C@@H](C)[C@H](NC(=O)C1CCN(C(=O)[C@@H](NS(=O)(=O)c2ccc(C)cc2)C(C)C)CC1)C(=O)O | -9.1
CC1(C)Cc2c(sc(NC(=O)c3ccc(Br)o3)c2C#N)CO1 | -2.7
COC(=O)c1c(NC(=O)Cc2cccs2)sc(C)c1C | -43.3
Cc1cc(C)c(C#N)c(SCC(=O)OC2CCCCC2)n1 | -43.7
COc1cccc(NC2=NC3(CCCCC3)N=C(N)N2)c1 | -4.4
c1ccc(Cc2nnc3sc(-c4ccncc4)nn23)cc1 | 92.5* | HIV RNase H inh-2=66.1*
O=C(Nc1sc2c(c1C(=O)NC1CC1)CCCCCC2)c1ccco1 | 28.6
CC(C)Oc1ccc(/C(O)=C2/C(=O)C(=O)N(CCN(C)C)C2c2ccco2)cc1 (centres undefined) | -1.1
Cc1ccc(SCc2[nH]nc3c2C(c2ccc(C)o2)C(C#N)=C(N)O3)cc1 (centres undefined) | -7.1
COc1ccc(CNC(=O)c2cccc3c2C(=O)N(Cc2cccnc2)C3)cc1 | -16.1
Cc1ccc(-c2cc(C(=O)NCc3ccco3)c3ccccc3n2)o1 | -18.7
CCOc1ccc(N(CC(=O)Nc2ccc3c(c2)OCCO3)S(=O)(=O)c2c(C)noc2C)cc1 | 55.8* | HIV RNase H inh-2=12.3
CSCCC(C(=O)Nc1ccc2c(c1)OCO2)N1C(=O)c2ccccc2C1=O (centres undefined) | 0.7
Cn1c(Cn2c(=O)sc3ccccc32)nnc1SCC(=O)NCc1ccccc1Cl | -10.8
O=C1c2ccccc2C(=O)N1SC1CCCCC1 | 80.2* | HIV RNase H inh-2=4.9
Oc1ccc2ccccc2c1/C=N/n1cnnc1 | -8.9
O=C(O)c1ccc(Cl)c2c1C1C=CCC1C(c1ccccn1)N2 (centres undefined) | 83.3* | HIV RNase H inh-2=-1.6
Cc1ccc(NC2c3ncccc3C(=O)N2c2ccccc2C)cc1C (centres undefined) | 56.2* | HIV RNase H inh-2=11.0
CCCn1c2c(c(O)c(C(=O)Nc3ccc(C)cn3)c1=O)CCCC2 | 0.8
